# Unmarked numbers belong to inactive results. Results filed as inconclusive are left out. Where a call stands in place of a potency, no number is given. Calls of active or inactive are those of the source. Unless noted, calls follow the shape of the dose curve; as a rule, active = well fitted curve in the direction sought with a large enough effect; inconclusive = small, poorly fitted or top-dose-only effect, or another doubt; inactive = no such curve, though single readings can be large; an effect the other way counts as inactive or inconclusive.
# Experiments:
# [1] = molecular target: Rap guanine nucleotide exchange factor 4 (Homo sapiens) (UniProt Q8WZA2); assay: Confirmatory qHTS for agonist of cAMP-regulated guanine nucleotide exchange factor 4 (EPAC2) (AID 1645884);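 also: nucleotide exchange releases bodipy-GDP from Rap1 and this lowers its fluorescence; nearly all actives have a fitted effect of over 65% in size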
# [2] = molecular target: Rap guanine nucleotide exchange factor 4 (Homo sapiens) (UniProt Q8WZA2); assay: Confirmatory qHTS for antagonist of cAMP-regulated guanine nucleotide exchange factor 4 (EPAC2) (AID 1645885); also: nearly all actives have a fitted effect of over 25% in size
# [3] = molecular target: Rap guanine nucleotide exchange factor 3 (Homo sapiens) (UniProt O95398); assay: Counterscreen qHTS for antagonist of cAMP-regulated guanine nucleotide exchange factor 3 (EPAC1) (AID 1645888);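 also: fluorescence loss as bound BODIPY-GDP is released from Rap1B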
# Procedure, shortened: (§1)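 Rap1B–BODIPY-GDP (250 nM) with 50 uM GDP; compounds pin-transferred to 9.74 nM–152 uM final (activator) or from 7.32 nM upwards (inhibitor). Fluorescence Ex/Em 480/540 nm read at 5 and 30 min, then after adding cAMP or buffer, at room temperature.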
# [4] = molecular target: Rap guanine nucleotide exchange factor 3 (Homo sapiens) (UniProt O95398); assay: Counterscreen qHTS for agonist of cAMP-regulated guanine nucleotide exchange factor 3 (EPAC1) (AID 1645889); also: nearly all actives have a fitted effect of over 40% in size; also: potency is read from the fitted curve at half-maximal effect
# Procedure, shortened: as §1
# [5] = molecular target: Cytochrome P450 1A2 (Homo sapiens) (UniProt P05177); assay: p450-cyp1a2 (AID 410; calls by dose curve; also: potency is read from the fitted curve at half-maximal effect)
# Procedure, shortened: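 Luminescent readout of luciferin formed from Luciferin-ME by human CYP1A2; data normalized against complete inhibition by 57 uM furafylline. Enzyme 20nM, substrate 100uM at Km, 100mM KPO4 buffer, 60 min reaction at room temperature.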
# [6] = molecular target: Glucocorticoid receptor (Homo sapiens) (UniProt P04150); assay: GR-GFP Redistribution (AID 450;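 active = compounds whose dose series gives a full or clear partial fitted curve of increased nuclear translocation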; also: potency is read from the fitted curve at half-maximal effect); conditions: U2OS GR-GFP nuclear translocation, laser cytometry, 2 h
# [7] = molecular target: Mitogen-activated protein kinase 10 (Mus musculus) (UniProt Q61831); assay: JNK3 AlphaScreen Assay (AID 530; active = well fitted curve in either direction with a large enough effect, not every such curve was filed as active;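 also: kinase came from lysate of stimulated human HepG2 cells; signal reports phosphorylation of biotinylated GST-cJun 1-79 at Ser73 with 10 µM ATP; series mostly up to about 57 µM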)
# Procedure, shortened: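 Pre-activated (IL-1β/TNFα) JNK3 in HepG2 lysates phosphorylates biotin-GST-cJun(1-79), 10 uM ATP; anti-phospho-cJun(Ser73) AlphaScreen read at room temperature, pH 7.6 Tris buffer. Compounds pre-incubated 15 min as titrations.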
# [8] = molecular target: 3',5'-cyclic-AMP phosphodiesterase 4B (Homo sapiens) (UniProt Q07343); assay: qHTS Assay for Inhibitors of PDE-IV (AID 607; active = well fitted activation curve with a large enough effect in the main read-out, with a control signal flat, not every such curve was filed as active)
# Procedure, shortened: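 ACTOne HEK293 cells carry a modified cAMP-gated CNG channel and express endogenous PDE4; plated 1000 cells/well, compounds up to 22.9 uM final. Membrane-potential dye fluorescence (ex 535/em 590) was read; parental cells received 10 uM forskolin + 100 uM RO 20-1724.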
# [9] = molecular target: Cytochrome P450 2C9 (Homo sapiens) (UniProt P11712); assay: qHTS Assay for Inhibitors and Substrates of Cytochrome P450 2C9 (AID 883); also: nearly all actives have a fitted effect of over 60% in size
# Procedure, shortened: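 Signal: luciferase luminescence reporting luciferin produced by CYP2C9. Conditions: 10nM enzyme, Luciferin-H 100uM at KM, 25mM KPO4, 37C, 60 min NADPH-driven reaction. Reference: 57uM sulphaphenazole as 100% inhibition.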
# [10] = molecular target: Cytochrome P450 3A4 (Homo sapiens) (UniProt P08684); assay: qHTS Assay for Activators of Cytochrome P450 3A4 (AID 885); also: nearly all actives have a fitted effect of over 65% in size
# Procedure, shortened: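 20nM CYP3A4 + 25uM Luciferin-PPXE (=KM), 200mM KPO4; cpd 10 min RT; NADPH regen, 60 min RT; stop w/ detection buffer, 20 min; luminescence. Normalized to 57 uM ketoconazole.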
# [11] = molecular target: Cytochrome P450 2D6 (Homo sapiens) (UniProt P10635); assay: qHTS Assay for Inhibitors and Substrates of Cytochrome P450 2D6 (AID 891);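 also: luciferin methyl ether substrate demethylated by CYP2D6 with NADPH regeneration; nearly all actives have a fitted effect of over 60% in size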
# Procedure, shortened: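 Human CYP2D6 (5 nM) with 30 uM Luciferin-ME EGE (at Km) in 100 mM KPO4, compound preincubated 10 min, then NADPH regeneration system for 60 min at room temperature. Luciferin read by luminescence; normalized to 1.43 uM quinidine.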
# [12] = molecular target: Cytochrome P450 2C19 (Homo sapiens) (UniProt P33261); assay: qHTS Assay for Inhibitors and Substrates of Cytochrome P450 2C19 (AID 899); also: nearly all actives have a fitted effect of over 60% in size
# Procedure, shortened: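 Signal comes from luciferase acting on luciferin released by CYP2C19-mediated hydroxylation of Luciferin-H EGE, 10uM (KM). Assay mix: 5nM enzyme, 50mM KPO4; 60 min at 37C with NADPH regeneration. Data normalized against 57uM ketoconazole.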
# [13] = molecular target: Tyrosyl-DNA phosphodiesterase 1 (Homo sapiens) (UniProt Q9NUW8); assay: Confirmation Assay for Inhibitors of Tyrosyl-DNA Phosphodiesterase (TDP1) (AID 489007); conditions: recombinant human TDP1 enzymatic activity, dose-response; also: potency is read from the fitted curve at half-maximal effect; nearly all actives have a fitted effect of over 40% in size
# Procedure, shortened: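 Tdp1 1 nM + cpd, 15 min RT; add biotin/phosphotyrosine-FITC oligo 15 nM, 5 min RT; add AS donor/acceptor beads 10 ug/ml, 10 min RT; read AlphaScreen. No-enzyme wells = max signal.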
# [14] = molecular target: Tumor susceptibility gene 101 protein (Homo sapiens) (UniProt Q99816); assay: qHTS Assay for Iinhibitors of HIV-1 Budding by Blocking the Interaction of PTAP/TSG101: Hit Validation (AID 651600); also: nearly all actives have a fitted effect of over 70% in size
# Procedure, shortened: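 Fluorescence polarization binding assay: Tsg101 binding domain (10 uM final) pre-dispensed with compounds, then FITC-labeled PTAP-motif peptide (50 nM final) added; 20 min at r.t. in HEPES pH 7.5 buffer with NaCl, Tween 20, EDTA, TCEP.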
# Sequence of Rap guanine nucleotide exchange factor 3 (Homo sapiens) (O95398 whole entry, looked up): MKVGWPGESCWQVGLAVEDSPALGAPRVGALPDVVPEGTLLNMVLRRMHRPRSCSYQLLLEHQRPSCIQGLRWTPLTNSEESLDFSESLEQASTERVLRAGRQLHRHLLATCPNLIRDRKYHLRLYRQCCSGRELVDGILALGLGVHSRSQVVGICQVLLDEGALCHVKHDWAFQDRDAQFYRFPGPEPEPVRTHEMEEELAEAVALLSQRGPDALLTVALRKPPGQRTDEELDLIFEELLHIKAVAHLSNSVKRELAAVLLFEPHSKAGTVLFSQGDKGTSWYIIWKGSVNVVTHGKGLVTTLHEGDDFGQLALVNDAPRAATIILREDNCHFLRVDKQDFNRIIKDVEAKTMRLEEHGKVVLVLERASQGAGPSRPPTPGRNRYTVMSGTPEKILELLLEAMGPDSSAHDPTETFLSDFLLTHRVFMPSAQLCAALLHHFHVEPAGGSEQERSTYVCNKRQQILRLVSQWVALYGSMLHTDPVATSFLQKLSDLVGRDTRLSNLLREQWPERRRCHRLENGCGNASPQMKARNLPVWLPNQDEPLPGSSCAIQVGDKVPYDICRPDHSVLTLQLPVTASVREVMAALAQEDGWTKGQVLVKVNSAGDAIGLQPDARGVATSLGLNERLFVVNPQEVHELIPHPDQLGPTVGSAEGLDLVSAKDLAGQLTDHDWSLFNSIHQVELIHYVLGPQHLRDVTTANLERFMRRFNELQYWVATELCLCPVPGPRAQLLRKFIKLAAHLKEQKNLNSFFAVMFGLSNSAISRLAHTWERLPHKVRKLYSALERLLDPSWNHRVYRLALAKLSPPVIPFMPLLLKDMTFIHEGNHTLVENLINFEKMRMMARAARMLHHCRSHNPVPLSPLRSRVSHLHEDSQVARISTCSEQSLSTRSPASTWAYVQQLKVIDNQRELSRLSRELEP
# Sequence of Rap guanine nucleotide exchange factor 4 (Homo sapiens) (Q8WZA2 whole entry, looked up): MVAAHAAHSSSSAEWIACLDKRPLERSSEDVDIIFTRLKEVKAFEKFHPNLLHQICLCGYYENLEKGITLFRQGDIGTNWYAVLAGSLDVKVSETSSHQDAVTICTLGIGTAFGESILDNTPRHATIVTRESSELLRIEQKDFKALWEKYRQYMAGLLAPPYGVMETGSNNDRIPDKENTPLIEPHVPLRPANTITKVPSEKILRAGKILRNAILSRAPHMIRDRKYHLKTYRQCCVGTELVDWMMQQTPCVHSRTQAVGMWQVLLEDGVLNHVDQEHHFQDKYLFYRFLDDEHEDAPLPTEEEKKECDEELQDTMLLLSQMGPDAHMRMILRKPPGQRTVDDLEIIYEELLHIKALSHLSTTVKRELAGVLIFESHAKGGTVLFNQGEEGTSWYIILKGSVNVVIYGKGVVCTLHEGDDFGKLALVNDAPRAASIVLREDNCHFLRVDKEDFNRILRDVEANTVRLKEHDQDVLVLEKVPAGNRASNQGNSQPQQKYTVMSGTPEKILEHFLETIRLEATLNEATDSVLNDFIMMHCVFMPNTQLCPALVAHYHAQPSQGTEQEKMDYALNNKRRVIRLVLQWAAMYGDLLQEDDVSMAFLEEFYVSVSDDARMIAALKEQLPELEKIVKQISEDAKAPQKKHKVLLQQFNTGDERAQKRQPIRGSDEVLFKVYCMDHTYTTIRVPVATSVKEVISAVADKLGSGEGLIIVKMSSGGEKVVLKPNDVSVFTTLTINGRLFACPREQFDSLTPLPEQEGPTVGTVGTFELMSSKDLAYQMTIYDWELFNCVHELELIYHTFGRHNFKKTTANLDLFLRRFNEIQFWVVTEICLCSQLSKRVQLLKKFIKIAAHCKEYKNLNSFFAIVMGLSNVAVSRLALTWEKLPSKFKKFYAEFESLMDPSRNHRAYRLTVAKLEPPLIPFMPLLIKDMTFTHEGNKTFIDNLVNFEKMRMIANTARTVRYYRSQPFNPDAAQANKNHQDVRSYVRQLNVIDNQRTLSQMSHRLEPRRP
# Sequence of Cytochrome P450 2D6 (Homo sapiens) (P10635 whole entry, looked up): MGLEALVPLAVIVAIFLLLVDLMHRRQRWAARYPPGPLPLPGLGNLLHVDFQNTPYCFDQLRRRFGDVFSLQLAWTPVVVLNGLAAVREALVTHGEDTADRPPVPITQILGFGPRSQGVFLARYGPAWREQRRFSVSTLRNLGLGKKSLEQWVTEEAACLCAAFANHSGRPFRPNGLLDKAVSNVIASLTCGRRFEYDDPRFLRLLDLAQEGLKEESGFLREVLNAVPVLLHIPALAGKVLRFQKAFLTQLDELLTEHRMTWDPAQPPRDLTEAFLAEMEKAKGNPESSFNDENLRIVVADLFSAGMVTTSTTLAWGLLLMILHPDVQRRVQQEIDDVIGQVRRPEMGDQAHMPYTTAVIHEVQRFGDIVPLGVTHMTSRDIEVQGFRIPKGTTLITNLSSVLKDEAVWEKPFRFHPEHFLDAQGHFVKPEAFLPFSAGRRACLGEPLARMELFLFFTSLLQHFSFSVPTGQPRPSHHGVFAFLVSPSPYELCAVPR
# Sequence of Tyrosyl-DNA phosphodiesterase 1 (Homo sapiens) (Q9NUW8 whole entry, looked up): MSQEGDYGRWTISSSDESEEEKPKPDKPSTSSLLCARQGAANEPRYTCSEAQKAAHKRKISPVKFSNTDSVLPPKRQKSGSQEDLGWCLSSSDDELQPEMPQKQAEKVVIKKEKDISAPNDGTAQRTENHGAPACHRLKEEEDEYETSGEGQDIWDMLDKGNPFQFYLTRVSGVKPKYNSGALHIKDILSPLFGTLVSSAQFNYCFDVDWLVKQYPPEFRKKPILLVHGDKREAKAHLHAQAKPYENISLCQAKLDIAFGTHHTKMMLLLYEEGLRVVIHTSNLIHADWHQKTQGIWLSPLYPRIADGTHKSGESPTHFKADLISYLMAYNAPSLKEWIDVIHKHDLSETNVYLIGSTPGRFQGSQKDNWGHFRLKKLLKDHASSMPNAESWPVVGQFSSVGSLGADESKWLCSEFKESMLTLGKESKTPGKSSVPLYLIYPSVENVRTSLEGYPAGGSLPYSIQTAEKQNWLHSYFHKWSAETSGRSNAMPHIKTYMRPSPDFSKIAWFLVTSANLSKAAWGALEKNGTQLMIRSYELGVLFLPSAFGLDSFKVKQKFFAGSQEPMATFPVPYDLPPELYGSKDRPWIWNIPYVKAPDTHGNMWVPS
# Sequence of Cytochrome P450 2C9 (Homo sapiens) (P11712 whole entry, looked up): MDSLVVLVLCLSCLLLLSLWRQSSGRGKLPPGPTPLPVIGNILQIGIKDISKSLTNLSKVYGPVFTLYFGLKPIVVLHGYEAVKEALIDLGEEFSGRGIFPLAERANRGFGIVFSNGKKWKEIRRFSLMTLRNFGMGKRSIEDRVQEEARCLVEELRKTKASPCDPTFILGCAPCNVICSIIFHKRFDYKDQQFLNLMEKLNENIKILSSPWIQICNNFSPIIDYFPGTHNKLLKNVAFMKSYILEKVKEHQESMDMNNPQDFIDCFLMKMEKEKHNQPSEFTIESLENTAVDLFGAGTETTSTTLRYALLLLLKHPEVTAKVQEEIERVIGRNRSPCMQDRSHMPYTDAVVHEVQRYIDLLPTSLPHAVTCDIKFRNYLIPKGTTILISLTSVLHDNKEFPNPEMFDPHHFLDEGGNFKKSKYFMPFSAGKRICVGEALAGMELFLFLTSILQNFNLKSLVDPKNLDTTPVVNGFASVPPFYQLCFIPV
# Sequence of Cytochrome P450 1A2 (Homo sapiens) (P05177 whole entry, looked up): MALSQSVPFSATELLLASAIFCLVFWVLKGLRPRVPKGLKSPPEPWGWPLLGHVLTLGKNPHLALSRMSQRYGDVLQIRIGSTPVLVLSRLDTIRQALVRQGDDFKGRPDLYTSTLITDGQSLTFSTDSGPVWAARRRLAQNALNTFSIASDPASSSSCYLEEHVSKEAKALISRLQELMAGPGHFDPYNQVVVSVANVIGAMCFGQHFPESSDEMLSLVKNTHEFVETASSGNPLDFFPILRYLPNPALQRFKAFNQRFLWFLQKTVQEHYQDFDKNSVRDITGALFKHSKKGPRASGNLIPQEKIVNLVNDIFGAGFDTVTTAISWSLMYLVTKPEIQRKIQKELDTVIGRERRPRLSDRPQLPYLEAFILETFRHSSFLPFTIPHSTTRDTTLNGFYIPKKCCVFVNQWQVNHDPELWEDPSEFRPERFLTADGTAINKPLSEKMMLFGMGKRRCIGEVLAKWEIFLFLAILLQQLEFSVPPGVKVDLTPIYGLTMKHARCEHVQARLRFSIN
# Sequence of 3',5'-cyclic-AMP phosphodiesterase 4B (Homo sapiens) (Q07343 whole entry, looked up): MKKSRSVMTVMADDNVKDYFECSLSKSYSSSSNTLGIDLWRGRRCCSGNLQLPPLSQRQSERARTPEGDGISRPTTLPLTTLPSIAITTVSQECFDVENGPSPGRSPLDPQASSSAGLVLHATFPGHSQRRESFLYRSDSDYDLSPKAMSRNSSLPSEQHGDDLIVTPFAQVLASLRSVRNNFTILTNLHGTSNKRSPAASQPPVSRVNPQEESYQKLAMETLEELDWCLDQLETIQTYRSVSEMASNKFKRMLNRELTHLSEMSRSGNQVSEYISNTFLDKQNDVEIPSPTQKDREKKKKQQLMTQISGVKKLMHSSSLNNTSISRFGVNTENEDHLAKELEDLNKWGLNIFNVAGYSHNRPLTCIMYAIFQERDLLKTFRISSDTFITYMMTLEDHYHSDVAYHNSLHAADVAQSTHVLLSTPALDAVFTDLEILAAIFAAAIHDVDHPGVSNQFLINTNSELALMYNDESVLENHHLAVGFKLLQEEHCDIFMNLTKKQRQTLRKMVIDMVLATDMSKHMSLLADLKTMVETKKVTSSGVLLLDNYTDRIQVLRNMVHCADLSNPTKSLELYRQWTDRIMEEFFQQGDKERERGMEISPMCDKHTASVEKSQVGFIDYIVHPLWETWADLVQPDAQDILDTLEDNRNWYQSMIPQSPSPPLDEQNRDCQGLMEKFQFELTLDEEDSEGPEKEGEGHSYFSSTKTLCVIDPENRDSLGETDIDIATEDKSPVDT
compound,measurement,setting,value
Cn1c(SCC(=O)Nc2cccc(C(=O)O)c2)nnc1-c1cc2cc(Br)ccc2o1,Potency,[1],inactive
same,Potency,[2],inactive
same,Potency,[3],inactive
same,Potency,[4],inactive
Cc1ccc(N2C(=O)c3ccccc3C2Nc2ccccc2F)nc1 (centres undefined),activation,[1],"11.4% [at 17.1 µM, percent relative to cAMP agonist control]"
same,Potency,[2],inactive
same,"activity change, negative = inhibition",[3],13.9% [at 30.8 µM]
COc1ccc2cc(-c3nc(Cl)c4c5c(sc4n3)CCCC5)c(=O)oc2c1,Potency,[1],inactive
same,Potency,[2],inactive
same,Potency,[3],inactive
O=[N+]([O-])c1ccc(NS(=O)(=O)c2ccccc2)c(Cl)c1,Potency,[1],inactive
same,Potency,[2],inactive
same,Potency,[3],inactive
same,Potency,[4],inactive
CCc1ccc(N=C2NC(=O)/C(=C/c3ccc(OCC(=O)O)cc3)S2)cc1,activation,[1],"8.62% [at 17.1 µM, percent relative to cAMP agonist control]"
same,Potency,[2],inactive
same,"activity change, negative = inhibition",[3],-19.4% [at 30.8 µM]
same,activation,[4],14.2% [at 30.8 µM]
O=C(O)CC/C(=C\c1cccc(NC(=O)c2ccccc2Cl)c1)c1nc2ccccc2s1,Potency,[1],inactive
same,Potency,[2],inactive
same,Potency,[3],inactive
same,Potency,[4],inactive
COc1cc2cc(Oc3ccc4ccc(=O)oc4c3)c(=O)oc2cc1O,Potency,[5],2 µM (active)
same,Potency,[6],> 46 µM
same,Potency,[7],inactive
same,Potency,[8],inactive
same,Potency,[9],inactive
same,outcome,[10],inactive
same,Potency,[11],inactive
same,Potency,[12],inactive
O=C(O)c1ccc(Nc2nc(-c3cc4ccccc4oc3=O)cs2)cc1O,Potency,[13],63.1 µM (active)
O=C1OC(c2ccccc2)(c2ccc(O)cc2)c2ccccc21 (centres undefined),"activity change, negative = inhibition",[3],-9.22% [at 30.8 µM]
Clc1ccc(C2Nc3cccc4cccc(c34)N2)c(Cl)c1,Potency,[3],inactive
CN1/C(=C\C=C2/C(=O)Oc3ccccc3C2=O)C(C)(C)c2ccccc21,Potency,[14],inactive
same,Potency,[2],inactive
same,Potency,[4],20 µM (active)
CN(C)/C=C/c1onc(-c2c(Cl)cccc2Cl)c1C#N,Potency,[3],inactive
same,Potency,[4],inactive
CCOC(=O)c1c(-c2ccccc2)oc2ccc(O)cc12,Potency,[3],inactive
